Hits are enriched below; roughly 6.8% of the tested compounds scored in any of these assays.
USP8 block – inhibitors of human USP8 deubiquitinase; inhibition, % at 20 µM; AID 1645853, 2021; purified USP8, Ub-rhodamine cleavage fluorescence, 30 min; hit rate 4.2% among 47,000
USP7 inh – inhibitors of human USP7 deubiquitinase; purified USP7, Ub-rhodamine cleavage fluorescence; hit rate 0.3% among 47,000; inhibition, % at 20 µM; Ubiquitin carboxyl-terminal hydrolase 7 (Homo sapiens), Q93009; AID 1645854, 2021
USP10 block – inhibitors of human USP10 deubiquitinase | purified USP10, Ub-rhodamine fluorescence, 60 min | hit rate 1.1% among 47,000 | Ubiquitin carboxyl-terminal hydrolase 10 (Homo sapiens), Q14694 | inhibition, % at 20 µM
USP28 inh – inhibitors of human USP28 deubiquitinase. purified USP28, Ub-rhodamine cleavage fluorescence, 30 min. inhibition, % at 25 µM. hit rate 3% among 47,000. AID 1645857, 2021
OTUD3 inh – inhibitors of human OTUD3 deubiquitinase. hit rate 0.7% among 47,000. OTU domain-containing protein 3 (Homo sapiens), Q5T2D3. inhibition, % at 25 µM. purified OTUD3, Ub-rhodamine fluorescence, 2 h. AID 1645858, 2021
UCHL1 inh – inhibitors of human UCHL1 deubiquitinase; Ubiquitin carboxyl-terminal hydrolase isozyme L1 (Homo sapiens), P09936; purified UCHL1, Ub-rhodamine cleavage fluorescence; hit rate 0.2% among 47,000; inhibition, % at 20 µM
Numbers without * were called inactive; nt = not tested or not shown. Cut-off read from the data, not from the text of the source: active = inhibition above about 30%; inactive = the rest.

SMILES | USP8 block | USP7 inh | USP10 block | USP28 inh | OTUD3 inh | UCHL1 inh
Cc1cc(C)c(NC(=O)CSc2nc3cn(C)nc3c(=O)n2CC2CC2)c(C)c1 | 41.9* | 5.4 | 13.5 | 17.9 | -1.4 | 0.5
CN[C@H]1CC2(CCN(C(=O)CCCn3cccn3)CC2)OC[C@]1(C)O | -19.0 | 4.8 | 2.1 | 79.2* | 2.1 | 1.7
COc1ccc(NCc2nnc(SCC(=O)Nc3cccc4ccccc34)n2C)cc1 | 45.2* | -2.6 | 5.3 | 6.4 | 4.6 | 3.0
O=C(Cn1ncc2c(=O)oc3ccccc3c21)NCc1ccc2c(c1)OCO2 | 42.3* | 14.7 | 16.5 | 2.5 | 22.8 | 5.4
O=C(Cn1c(=O)n(-c2ccc(F)cc2)c(=O)c2oc3ccccc3c21)NC1CCCCC1 | 40.7* | 6.5 | 6.8 | 6.3 | 10.4 | -0.9
CCOc1ccccc1C(=O)N1CC(=O)N(Cc2ccccc2OC)CC(O)C1 (centres undefined) | -8.0 | -1.2 | 0.2 | -15.0 | -11.6 | -1.8
COc1ccc(-c2nc3c(nc2C(=O)c2ccccc2)c(=O)n(C)c(=O)n3C)cc1 | 0.6 | 3.5 | -2.7 | -71.5 | -56.3 | 1.6
O=C(Cn1cnc2cc([N+](=O)[O-])ccc2c1=O)NCc1ccc2c(c1)OCO2 | 39.1* | 6.6 | 2.5 | 14.9 | 26.5 | 15.3
Cc1cccc(NC(=O)CCc2nc(-c3cccnc3)no2)c1 | -5.8 | -0.1 | -1.3 | -17.6 | -2.7 | -0.1
CC(CCc1ccccc1)NC(=O)Cn1ncc2c(=O)oc3ccccc3c21 (centres undefined) | -3.3 | 0.8 | 10.6 | -8.2 | -3.4 | 0.0
CCn1ccc2c(cc(C(=O)Nc3ccccc3F)n2C)c1=O | -42.7 | -2.1 | -0.3 | 74.1* | -2.0 | -5.5
CC(C)(Oc1ccc(Cl)cc1)C(=O)Nc1ccccc1N1CCCCC1 | 7.5 | 12.3 | 1.3 | 7.8 | 8.6 | 1.9
Cc1nn(-c2ccccc2)c(C)c1C(=O)OCC(=O)Nc1cccc2ccccc12 | 7.2 | -2.0 | 2.1 | -0.8 | 2.9 | -2.0
NCc1ccc(C(=O)N2CCC3(CC2)C(=O)Nc2ccccc23)cc1 | 85.4* | -59.2 | -0.5 | 8.4 | 2.6 | 4.7
CC(C)c1noc(-c2ccn3c(CC(=O)Nc4ccccc4)nnc3c2)n1 | 39.7* | 8.2 | 8.2 | -4.7 | 1.0 | 2.4
O=C(O)CC1(c2ccc(F)cc2)C2CC3CC(C2)CC1C3 (centres undefined) | 33.5* | 5.7 | 5.0 | 14.8 | 21.7 | -0.3
Cc1ncc(-c2ccncc2)c(C2CCN(C(=O)Cc3ccc(F)cc3)CC2)n1 | 5.0 | -4.7 | 1.5 | -1.5 | 0.0 | -6.4
CCc1ccc(NC(=O)Cn2c(=O)n(Cc3ccccc3)c(=O)c3nn(CC)cc32)cc1 | 98.2* | 32.1* | 56.2* | 27.7 | 18.3 | 5.1
Cc1nc(SCC(=O)Nc2cc(Cl)ccc2C)c2oc3ccccc3c2n1 | 31.6* | 11.8 | 3.4 | 20.3 | 17.0 | 2.5
N#Cc1cc([N+](=O)[O-])ccc1NCC1COc2ccccc2O1 (centres undefined) | -1.7 | -15.7 | 3.9 | 47.0* | -6.4 | 1.3
O=c1c2c(-c3ccccc3)csc2ncn1Cc1ccc2c(c1)OCO2 | 1.1 | 4.5 | 7.0 | 39.8* | 3.6 | 4.0
CC(C)Oc1ccc(C(=O)Nc2cccc(S(=O)(=O)N3CCCC3)c2)cc1 | 11.2 | -3.5 | 1.9 | 63.0* | 14.7 | 6.9
N#Cc1ccccc1-c1ccccc1C(=O)Nc1cccc(S(=O)(=O)N2CCCC2)c1 | 2.8 | -5.4 | -4.1 | 7.1 | -3.6 | 0.2
O=C(Nc1nc2c(s1)CN(C(=O)c1cc(-c3ccco3)on1)CC2)C1CCCO1 (centres undefined) | 58.9* | -35.4 | -1.6 | 20.2 | 8.5 | 21.1
CCC(=O)Nc1cccnc1-c1ccc(C(=O)Nc2ccc3c(c2)OCO3)cc1 | 74.9* | 17.7 | 13.1 | 40.0* | 5.1 | 3.2
SMILES | USP8 block | USP7 inh | USP10 block | USP28 inh | OTUD3 inh | UCHL1 inh
Cc1ccc(C(=O)c2cn(CC(=O)Nc3ccc(F)c(F)c3)c3ccc(F)cc3c2=O)cc1 | -10.4 | 18.6 | 12.4 | -17.6 | -40.0 | -3.1
O=C(Nc1ccc(OC(F)(F)F)cc1)NC1Cc2ccccc2C1 | 42.4* | 2.0 | 5.5 | 13.8 | 12.6 | 0.1
Cc1ccc(Cl)cc1NC(=O)CSc1ncnc2c1oc1ccccc12 | 4.1 | 3.0 | 2.3 | 5.4 | 1.3 | 0.1
CCC(C)NC(=O)c1ccc(Cn2c(SCc3ccc(C)cc3)nc3ccncc32)cc1 (centres undefined) | 5.2 | nt | -1.3 | 22.1 | -3.5 | 5.7
COC[C@H]1CCCN1C(=O)CC[C@H]1CNC(=O)[C@@H]2[C@@H](CCN2C2CCCCC2)N1C | 25.4 | -12.7 | 0.7 | 20.2 | 0.5 | 5.2
O=C(Nc1ccc2n[nH]nc2c1)c1ccc(Cl)c(Cl)c1 | 0.2 | 1.8 | 7.7 | 17.0 | 40.3* | 0.0
CC(C)C(=O)N1CCN(C(=O)c2ccccc2)CC2(CNC(=O)C2)C1 (centres undefined) | -22.3 | 6.7 | -0.9 | 5.0 | 7.8 | 0.5
CCN1CCOCC2(CCCN(C(=O)c3nccn3C)C2)C1 (centres undefined) | -101.8 | 0.5 | -4.7 | -6.1 | -1.9 | -3.4
COc1ccc(-c2nnn(CC(=O)Nc3ccccc3)n2)cc1 | 1.7 | 6.1 | 10.0 | 39.3* | 7.8 | -1.7
O=C(C[C@@H]1CCN2C[C@@H]1CCCOc1ccccc1CN(C(=O)Nc1ccccc1)CC2=O)N1CCOCC1 | -12.5 | -17.4 | -4.7 | 73.7* | -8.1 | 0.0
CCn1c(COC(=O)c2cccc(C)c2)nc2cc(S(=O)(=O)N3CCCCC3)ccc21 | 6.4 | 4.7 | 0.6 | 7.4 | 6.7 | 1.7
Cc1cccc(NC(=O)CCc2c(C)nc3c(c2C)c(=O)n(C)c(=O)n3C)c1 | -4.9 | 1.5 | 18.8 | 3.8 | 9.0 | -1.1
O=C(Cn1ccc2ccn(Cc3ccccc3)c2c1=O)NC1CCCC1 | 14.9 | -8.7 | -1.7 | 27.5 | 8.7 | 1.3
Cc1oc2c(c1C(=O)NCCCc1ccccc1)C1=NCCN1C=N2 | 6.8 | -4.0 | -0.9 | -0.4 | -0.4 | 0.6
N#Cc1ccc(Cn2nnc(-c3cccc(Cl)c3)n2)cc1 | 7.1 | 2.4 | 11.6 | 72.7* | -3.4 | 4.7
O=C1CC(NS(=O)(=O)c2ccccc2)CN1Cc1ccccc1 (centres undefined) | 4.0 | 2.7 | 0.2 | -22.9 | -2.6 | 0.4
Cc1nnn2c1COCC(CNCc1ccc(F)cc1)C2 (centres undefined) | -54.6 | 0.0 | -0.1 | 4.5 | 6.9 | 0.0
COc1cc(C(=O)Nc2ccccc2Cc2ccccc2)cc(OC)c1OC | 14.2 | -36.5 | 1.7 | 3.6 | 2.9 | 1.4
COc1ccc(N2CCn3c(SCC(=O)Nc4cccc(F)c4)nnc32)cc1 | 31.0* | 13.1 | 12.0 | 8.5 | 13.7 | 5.1
Cc1nnc(C(=O)Nc2ccc(C(=O)NCc3ccc(F)cc3)cc2)s1 | 4.1 | 4.4 | 18.5 | -6.7 | -7.2 | 3.5
Cc1ccc(-c2ncc(NC(=O)c3ccc(C#N)cc3)cn2)cc1 | 7.2 | 5.0 | 5.7 | -7.0 | -3.2 | 2.0

Compound activity: PubChem BioAssay, Buhrlage Lab, Dana-Farber Cancer Institute and Novartis Institutes for BioMedical Research (Cambridge, Mass)
